This note sets out measurements from PubChem BioAssay AID2315 (National Center for Advancing Translational Sciences (NCATS), 2010).

About 27,000 (9.3%) of roughly 290,000 compounds were called active. For the sample, actives were picked, then their nearest neighbours and some compounds at random. Values without a mark were called inactive. Cut-off read from the data, not from the text of the source: active = inhibition mostly above about 28% (no sharp cut-off); inactive = mostly below about 43%.

As usually defined, the inhibition is the drop in the measured response relative to a control, in per cent.

The assay in a line: A qHTS for Small Molecule Inhibitors of Shiga Toxin. For inhibition: 0% is about no effect. The settings on record: Vero cells, Shiga toxin protein synthesis inhibition reporter; at 38.7 µM, active compounds read high. (In general: In qHTS, concentration-response curves come from the screen itself.)
Consider `Nc1nc(SCc2cccc(Br)c2)n[nH]1`, for which the inhibition was 14.2%.
To `CCOC(=O)c1ccc(NC(=O)c2ccc(NC(=O)C3CCCO3)cc2)cc1` (configuration not stated) belongs 21.1%.
Turning to `CCc1ccc(NC(=O)C(C)OC(=O)/C=C/c2cccc([N+](=O)[O-])c2)cc1` (configuration not stated), the inhibition was 15.5%.
For `O=C(CCN1c2ccccc2Sc2ccccc21)Nc1ccccc1`, the inhibition is -1.29%.
Consider `COc1ccc(NC(=O)C2=CC(c3ccc(OC)c(OC)c3)=NS(=O)(=O)N2C)cc1`, for which the inhibition is 7.8%.
To `COCn1c(COc2ccccc2)nc2ccccc21` belongs 13.8% (active); to `O=c1oc2ccccc2c(NC2CCCCC2)c1NS(=O)(=O)c1ccc(Cl)cc1`, -3.24%; to `CCN(CC(=O)Nc1ccc(C)c(S(=O)(=O)N(C)C)c1)Cc1ccccc1`, 12.4%.
Take `O=C(Cc1cccs1)Nc1cccc(-c2nc3ccccc3[nH]2)c1`: the inhibition was 3.19%.
To `O=c1c2ccccc2nnn1CSc1nnnn1-c1ccccc1` belongs 62.9%.
For the molecule `O=C(c1ccccc1)N1CCN(C(=O)c2cc3nc(-c4ccccc4)cc(C(F)(F)F)n3n2)CC1`, the inhibition is 3.38%.
As for `COC(=O)COc1ccc2c(c1C)O/C(=C\c1ccco1)C2=O`, the inhibition is 15%.
Turning to `S=C(NCCCc1ccccc1)Nc1ccc(Br)cc1`, the inhibition was 0.943%.
To `CC[C@H](C)[C@H](NC(=O)[C@H](CCCNC(=N)N)NC(=O)[C@H](CCCNC(=N)N)NC(=O)[C@H](CC(C)C)NC(=O)[C@H](Cc1ccccc1)NC(=O)CNC(=O)CNC(=O)[C@@H](N)Cc1ccc(O)cc1)C(=O)N[C@@H](CCCNC(=N)N)C(=O)N1CCC[C@H]1C(=O)N[C@@H](CCCCN)C(=O)N[C@@H](CC(C)C)C(=O)N[C@@H](CCCCN)C(=O)N[C@@H](Cc1c[nH]c2ccccc12)C(=O)N[C@@H](CC(=O)O)C(=O)N[C@@H](CC(N)=O)C(=O)N[C@@H](CCC(N)=O)C(=O)O` belongs -7.4%.
For the molecule `Cc1cccc(NC(=O)C2CCN(C(=O)NC3CCCCC3)CC2)c1`, the inhibition is -14.2%.
For `O=C(c1ccc(Cl)c(S(=O)(=O)N2CCCCC2)c1)N1CCCCCC1`, the inhibition is -21.7%.
In the case of `Cc1ccccc1NC(=S)NC(=O)Cc1ccc(Cl)cc1`, the inhibition is -4.05%.
Take `COc1ccc(-n2nc(C(=O)Nc3cc(OC)c(OC)c(OC)c3)c3ccccc3c2=O)c(OC)c1`: the inhibition was -1.7%.
As for `Oc1ccc(-n2nnnc2SCc2c(F)cccc2Cl)cc1`, the inhibition was -2.08%.
Consider `COc1ccc(NC(=O)CSc2nc(SC)ns2)c(OC)c1`, for which the inhibition was 69.7% (active).
As for `O=C(Cn1cnc2ccccc21)Nc1ccccc1-c1ccccc1`, the inhibition was -2.99%.
`O=C(NCCC1=CCCCC1)C1CCN(Cc2cnn(-c3ccccc3)c2-n2cccc2)CC1`: the inhibition is 31%.
Consider `Cc1ccc(N(CC(=O)NC2CCCCC2)C(=O)CCCC(=O)Nc2ccccn2)c(C)c1`, for which the inhibition was -5.94%.
Regarding `COc1ccc(NC(=O)C(C)SCc2ccccc2)cc1` (configuration not stated), the inhibition was 40.5%.
For the molecule `Oc1ccc(/C=N/Nc2nc(-c3ccccc3F)nc3ccccc23)c(O)c1`, the inhibition is 16%.
Take `CCOC(=O)c1ccccc1NC(=O)CSc1nc2ccccc2c(=O)[nH]1`: the inhibition is -5.65%.
Take `COC(=O)c1ccc(N2CCOCC2)c(NC(=O)c2ccc3c(c2)OCCO3)c1`: the inhibition was 17.9%.
For the molecule `NS(=O)(=O)c1ccc(CCNS(=O)(=O)c2cccc3cccnc23)cc1`, the inhibition is -5.83%.
For `O=C(CCc1ccccc1)NNC(=O)COc1ccc(Cl)cc1`, the inhibition was -14.5%.
On to `Cc1cc(NC(=O)CN2CCCCC2C)nc2c1c(=O)oc1ccccc12` (configuration not stated), for which the inhibition is -0.755%.
To `Cc1ccc(CSc2nc3[nH]ncc3c(=O)[nH]2)cc1` belongs 136% (active); to `C=CCn1c(CNS(=O)(=O)c2ccc(Br)cc2)nnc1SC`, -6.56%.
For `CC(Sc1cccc[n+]1[O-])C(=O)Nc1cccc(S(=O)(=O)N2CCOCC2)c1` (configuration not stated), the inhibition is -6.74%.
To `CCOc1ccc(N(C)Cc2cc(=O)oc3ccc(OC)cc23)cc1` belongs -26.5%; to `CCc1ccc(-c2cc3c(=O)n(CC(=O)NCCCN4CCN(Cc5ccccc5)CC4)nc(C)n3n2)cc1`, -5.95%; to `O=C1OCCN1C(=O)[C@H]1[C@H](c2ccc(Cl)cc2)C(c2cccc(Cl)c2)=NN1c1ccc(Br)cc1`, “inactive”.
Regarding `O=C(C1=C(O)C(=O)N(c2ncccn2)C1c1cccs1)c1ccco1` (configuration not stated), the inhibition is -18.4%.
As for `O=C(Cc1cccs1)N1CCCC(c2nc(-c3ccc(S(=O)(=O)N4CCCC4)cc3)no2)C1` (configuration not stated), the inhibition was -10.3%.
Consider `O=c1[nH]c(CSc2ccccc2)nc2c1oc1ccccc12`, for which the inhibition was 12.7%.
As for `CC1(c2ccc(Cl)cc2)NC(=O)N(CC(=O)c2ccc3c(c2)OCO3)C1=O` (configuration not stated), the inhibition is 1.96%.
As to `COc1cc(C(=O)N[C@@H](C)C(=O)NCc2ccco2)cc(OC)c1OC`, the inhibition is -3.33%.
`O=C(NCc1ccccc1)C(=O)NCC1OCCN1S(=O)(=O)c1ccc(Br)cc1` (configuration not stated): the inhibition is 3.85%.
Regarding `CC1Cc2ccccc2N1C(=O)CSc1nc2ccccc2o1` (configuration not stated), the inhibition was 94.1% (active).
As to `N#C/C(=C\c1cccnc1)C(=O)Nc1ccc(SC(F)F)cc1`, the inhibition is 36.4%.
For `O=C(N/N=C/c1ccc(O)c2ccccc12)c1cccnc1`, the inhibition is 24.3%.
As for `COc1ccc(C2c3[nH]c4ccccc4c3C[C@H]3C(=O)N(CC(C)C)CC(=O)N23)c(OC)c1` (some centres not stated), the inhibition is -6.17%.
Take `O=C(O)C1CCCN1S(=O)(=O)c1ccc(Br)cc1` (configuration not stated): the inhibition was -1.18%.
As to `O=C(NCc1ccccc1)C(c1cccnc1)N(C(=O)c1csnn1)c1ccc(F)cc1` (configuration not stated), the inhibition was 1.7%.
With `O=C(c1cc(-c2ccccc2O)on1)N1CCCC1`, the inhibition was 111% (active).
For the molecule `Cc1cc(C)cc(OCC(=O)NC(C)c2ccccc2)c1` (configuration not stated), the inhibition is 16.2%.
Turning to `Cc1nn(-c2ccccc2)c(Cl)c1/C=C/C(=O)c1ccc(O)cc1`, the inhibition was 37.6%.
As for `COc1ccccc1N1CCN(C(=O)CSc2ncnc3c2cnn3-c2ccc(C)c(C)c2)CC1`, the inhibition was 66.7% (active).
For the molecule `CCn1nnnc1SCC(=O)c1ccc(C)cc1C`, the inhibition was 77.4% (active).
The value for `CCN(CC)c1ccc(NC(=O)c2ccc(Cl)nc2)cc1` was 18.4%.
Regarding `CN(CC1CCCO1)S(=O)(=O)c1ccc(C(=O)Nc2ccc([N+](=O)[O-])cc2)cc1` (configuration not stated), the inhibition is 14%.
In the case of `CCCOc1cccc(C(=O)NCCCNC(=O)c2cccnc2)c1`, the inhibition is -9.24%.
For `O=S(=O)(Nc1cccc2cccnc12)c1cccc2cccnc12`, the inhibition is -6.53%.
Consider `O=C1CCCC(O)=C1N=Nc1ccc(S(=O)(=O)N2CCOCC2)cc1`, for which the inhibition was 22.3%.
Consider `O=C(COc1ccc2oc3c(c2c1)CCCC3)Nc1ccccn1`, for which the inhibition is 57.2% (active).
Consider `CC(=O)Nc1cccc(NC(=O)c2ccc3c(c2)CCN3S(C)(=O)=O)c1`, for which the inhibition is 6.84%.
`Cc1cc(C)c(OCCN2CC(C)OC(C)C2)c(Br)c1` (configuration not stated): the inhibition is 14.6%.
The value for `O=C(NC1CCCC1)C1CCN(C(=O)Nc2cccc(Cl)c2)CC1` was -5.04%; that for `CC(=O)c1c(C)[nH]c(C(=O)COC(=O)c2cccc(S(=O)(=O)N(C)c3ccccc3)c2)c1C` was 8.98%; that for `COc1ccc(NC(=O)C/C(C)=N/NC(=O)c2cnccn2)cc1Cl` was 45.4% (active).
For the molecule `COc1ccc(Cc2cc(-c3ccc(F)cc3)n[nH]c2=O)cc1`, the inhibition is 41.9% (active).
To `CCNC(=O)CCc1nc(-c2ccc(C(C)(C)C)cc2)no1` belongs 42.8% (active); to `COCC(C)NC(=O)c1ccc(Cl)c(Cl)c1` (configuration not stated), -2.73%.
The value for `COc1ccc(NS(=O)(=O)c2cc(NC(=O)C3CCCCC3)ccc2N2CCOCC2)cc1` was -4.94%.
To `O=c1[nH]cccc1-c1nc2ccccc2n1Cc1ccc(Cl)cc1` belongs -20.4%; to `Cc1ccc(-n2c(C)cc(/C=N\NC(=O)CC(=O)NC(C)C)c2C)cc1`, 21.4%; to `O=C(Nc1ccnc(-c2ccncc2)n1)c1cccs1`, -8.52%.
Turning to `Cc1ccccc1CSc1nnc(-c2ccccn2)n1N`, the inhibition is 62.4% (active).
Turning to `Cc1ccnc(NS(=O)(=O)c2ccc(NC(=O)c3oc4ccc(F)cc4c3C)cc2)n1`, the inhibition is -7.64%.
As for `Cc1ccc(/C=N/NC(=S)NC2CCCCC2)o1`, the inhibition is 72.6% (active).
As to `CN(c1ccccc1)S(=O)(=O)c1ccc2[nH]c(=O)[nH]c2c1`, the inhibition is 21.5%.
Turning to `Cn1sc(NC(=O)c2ccccc2)nc1=O`, the inhibition was 33.6%.
The value for `COc1ccc(N2CCN(C(=O)c3ccc(N4CCCCS4(=O)=O)cc3)CC2)cc1` was 3.75%; that for `COc1ccccc1NC(=O)C(C)OC(=O)CC1CCCC1` (configuration not stated) was -16.1%.
The value for `COc1cc(/C=N/NC(=O)c2cc(C)n(-c3ccc(F)cc3)c2C)cc(OC)c1O` was 43.1% (active); that for `CCc1cccc(CC)c1NC(=S)NCc1ccc2[nH]c(C)cc2c1` was -9.97%; that for `Cc1ccc(NC(=O)c2c(NC(=O)CCC(=O)O)sc3c2CCCCC3)cc1` was 42.9% (active).
Consider `CCC(C(=O)NC1CCCCC1)N(C(=O)c1snc(C(N)=O)c1N)c1ccc(OC)cc1OC` (configuration not stated), for which the inhibition was 16.5%.
For the molecule `CN(C(=O)c1ccccc1)c1nccnc1C#N`, the inhibition was -2.8%.
As for `O=S(=O)(/N=C(/Nc1ccccn1)c1ccccc1)c1ccc(Cl)cc1`, the inhibition was 14.8%.
As to `COCC1CCN(C(=O)c2ccc3oc(Cc4ccccc4)nc3c2)C1` (configuration not stated), the inhibition is 42.2% (active).
As to `CC(C)(C)c1ccc(/C=C/C(=O)Nc2ncccn2)cc1`, the inhibition is -4.53% (active).
Take `CN=C1C=C/C(=N/N=c2\ccn(O)cc2C)C=C1C`: the inhibition is 20.1% (active).
Consider `Cc1nc2ccccc2n1CC(O)c1ccccc1` (configuration not stated), for which the inhibition was -2.2%.
For `COc1cc2ccccc2cc1C(=O)Nc1ccc(N2CCOCC2)cc1`, the inhibition is 18.7%.
To `O=C(c1cn(-c2ccccc2)nc1-c1cccnc1)N1CCCCC1` belongs -13.3%; to `Cc1nn(-c2ccccc2)c(C)c1C(=O)OCC(=O)NC(=O)NC1CCCCC1`, -5.78%; to `COc1ccc(N=C(C)c2sc3ccccc3c2O)cc1`, 122% (active).
Consider `Cc1ccc2c(C)c(C(=O)N(C)CCC3CCCCO3)oc2c1C` (configuration not stated), for which the inhibition is 55.6%.
To `O=C(Nc1cccc(Cl)c1N1CCOCC1)c1ccc2c(c1)OCCO2` belongs 121%; to `COCCN1C(=O)C(=O)/C(=C(/O)c2ccc(S(=O)(=O)N3CCOCC3)cc2)C1c1ccc(O)c(OC)c1` (configuration not stated), 2.24%.
For the molecule `Cc1cc(-n2nc(C)cc2C)n2ncc(-c3ccccc3)c2n1`, the inhibition is 63.4% (active).
Take `CCOc1ccc(NC(=O)CCC(=O)NNC(=O)NC2CCCCC2)cc1`: the inhibition is -9.72%.
